Measurements published in PubChem BioAssay AID1416 (The Scripps Research Institute Molecular Screening Center, 2008).
Out of some 220,000 compounds screened, about 370 (0.17%) were called active. The sample as a whole holds a higher share of actives than the screen did. A number with no mark means an inactive call.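 Rule for the calls: active = inhibition above the mean inhibition of all tested compounds plus 3 SD, set separately per screening campaign (cut at about 2.9% in these data); inactive = the rest.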

Target: Eukaryotic translation initiation factor 2-alpha kinase 3 (Homo sapiens) (UniProt Q9NZJ5)
Experiment: SEAP translation reporter rise after PERK-DD activation – CHO PERK-DD cells, SEAP luminescence, HTS, PERK inhibitor project, primary screen (AID 1416);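 note: PERK kinase domain activated by AP20187 dimerizer at 100 nM; 0% = DMSO with dimerizer and 100% = rapamycin at 8.4 µM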
Settings: CHO PERK-DD fusion, at 5.6 µM, stronger effect = higher value

Eukaryotic translation initiation factor 2-alpha kinase 3 (Homo sapiens), sequence (Q9NZJ5 whole entry, looked up, the tested form may be a part): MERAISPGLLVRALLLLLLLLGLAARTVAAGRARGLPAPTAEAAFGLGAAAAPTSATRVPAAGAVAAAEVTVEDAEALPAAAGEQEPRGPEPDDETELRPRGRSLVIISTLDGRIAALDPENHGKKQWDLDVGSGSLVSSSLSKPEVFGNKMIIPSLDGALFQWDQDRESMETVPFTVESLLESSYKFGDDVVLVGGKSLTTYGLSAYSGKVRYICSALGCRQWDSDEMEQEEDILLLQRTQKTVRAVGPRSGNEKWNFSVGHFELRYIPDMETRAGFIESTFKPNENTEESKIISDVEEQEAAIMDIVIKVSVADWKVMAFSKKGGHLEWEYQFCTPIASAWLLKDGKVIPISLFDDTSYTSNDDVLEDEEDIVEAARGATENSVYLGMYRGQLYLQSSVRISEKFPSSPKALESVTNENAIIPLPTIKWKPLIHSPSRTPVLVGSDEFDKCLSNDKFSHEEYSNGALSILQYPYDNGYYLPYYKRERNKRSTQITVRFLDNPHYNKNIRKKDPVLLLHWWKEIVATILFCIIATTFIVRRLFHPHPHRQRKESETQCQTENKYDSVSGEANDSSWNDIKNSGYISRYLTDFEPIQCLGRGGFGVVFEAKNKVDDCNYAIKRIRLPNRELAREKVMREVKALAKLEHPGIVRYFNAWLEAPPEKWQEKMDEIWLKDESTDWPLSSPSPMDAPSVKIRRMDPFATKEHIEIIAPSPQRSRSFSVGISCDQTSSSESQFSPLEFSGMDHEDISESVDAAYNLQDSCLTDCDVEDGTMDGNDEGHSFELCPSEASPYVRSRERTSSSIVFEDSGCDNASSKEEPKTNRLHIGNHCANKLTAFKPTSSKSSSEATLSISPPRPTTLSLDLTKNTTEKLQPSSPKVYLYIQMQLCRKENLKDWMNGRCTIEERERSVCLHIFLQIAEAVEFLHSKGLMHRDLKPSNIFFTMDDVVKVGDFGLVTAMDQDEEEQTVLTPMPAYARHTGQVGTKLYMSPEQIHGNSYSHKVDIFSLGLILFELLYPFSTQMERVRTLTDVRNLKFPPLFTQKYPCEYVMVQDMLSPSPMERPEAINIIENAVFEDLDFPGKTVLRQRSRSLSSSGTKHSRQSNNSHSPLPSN

Row | SMILES | inhibition
1 | COc1ccc2[nH]c(=O)c(CNc3ccc(C)c(C)c3)cc2c1 | 0.88%
2 | COc1ccccc1Cn1c(C)nnc1-c1cnn(C)c1N | 0.89%
3 | O=C(Nc1ccccc1)O/N=C1/CCCc2occc21 | 0.48%
4 | CCCCC(CC(C)O)c1n[nH]c(=S)n1-c1ccccc1 (stereo not drawn) | 0.58%
5 | CCOC(=O)C1=C(C)N=C2c3ccccc3C(=O)C2C1c1ccc(Br)cc1 (stereo not drawn) | 0.04%
6 | CCOC(=O)c1ccc(NC(=O)c2cc(=O)[nH]c3ccccc23)cc1 | 0.84%
7 | O=C(Cn1cnc2ccccc21)N/N=C/c1ccco1 | -0.07%
8 | COc1ccccc1CN(C)C(=O)C1(c2ccc(Cl)cc2)CC1 | 0.49%
9 | COc1ccc(-n2c(C)nn(CC3CC3)c2=O)cc1 | 0.52%
10 | Cc1cccc(C(=O)Nc2ccc(C(=O)/C=C/c3cccs3)cc2)c1 | -1.44%
11 | Cc1cc(C)n(CC(O)CN(c2ccccc2)S(=O)(=O)c2ccc3ccccc3c2)n1 (stereo not drawn) | 0.84%
12 | CC(C)C[C@H](NC(=O)NCCc1ccc(Cl)cc1)C(=O)O | 3.16% (active)
13 | O=C(Nc1ccccc1)OCc1cn(-c2ccc(Cl)cc2)nn1 | 1.21%
14 | CSCC[C@H](NC(=O)NCCc1ccc(F)cc1)C(=O)O | 0.4%
15 | COc1ccc([N+](=O)[O-])cc1N(CC(O)Cn1nnc2ccccc21)S(=O)(=O)c1ccc(C)cc1 (stereo not drawn) | -0.77%
16 | CC(C)CNC(=O)CC(NCC(C)C)C(=O)O (stereo not drawn) | 0.39%
17 | CC(C)CNC(=O)C(=O)Nc1ccc(N(C)C)cc1 | 0.89%
18 | Cc1nn(CC2CC2)c(=O)n1N(C)c1ncc(C(F)(F)F)cc1Cl | 1.31%
19 | CN(C)c1ccc(NC(=O)CSc2n[nH]c(-c3ccco3)n2)cc1 | -0.7%
20 | COC(=O)[C@H](C)NC(=O)Nc1ccc(OC(F)(F)F)cc1 | -0.1%
21 | CN(C)S(=O)(=O)N1CCN(c2ccc([N+](=O)[O-])cc2)CC1 | 0.53%
22 | CCOc1c(Br)cc(/C=C2\C(=O)N(CCC#N)N=C2C)cc1OC | 1.06%
23 | O=C(Nc1cccnc1)c1cc([N+](=O)[O-])ccc1Cl | 1.12%
24 | CCOc1ccc(/C=N/NC(=O)CSc2ccccn2)cc1O | -0.92%
25 | N#CC1=C(N)N(c2ccc(F)cc2)C(=O)C1 | 0.76%

Row | SMILES | inhibition
26 | Cc1nn(Cc2ccccc2Cl)c(C)c1NC(=O)Cn1nc([N+](=O)[O-])c(Cl)c1C | -0.58%
27 | O=C1C=CC(=O)N1c1ccc(N2CCCCC2)cc1 | 3.21% (active)
28 | COc1cccc(Nc2nnc(SCC(=O)N3CC(=O)Nc4ccccc43)s2)c1 | 0.32%
29 | CCOC(=O)Cc1ncccc1C(=O)Nc1ccc(OC(F)(F)F)cc1 | 0.3%
30 | CC(CC(=O)Nc1ccccc1)n1ccnc1 (stereo not drawn) | 0.1%
31 | COc1ccc(Oc2c(Cl)cnn(-c3ccccc3)c2=O)cc1 | 0.39%
32 | O=[N+]([O-])c1ccc2c(c1)C(O)n1nc(-c3ccccc3)nc1S2 (stereo not drawn) | 1.41%
33 | c1nc(COc2nsnc2N2CCOCC2)cs1 | 0.89%
34 | CCOC(=O)CSc1nc2sc3c(c2c(=O)[nH]1)CC(C)(C)OC3 | 2.96% (active)
35 | O=C(CN1CCc2ccccc21)NC(c1ccccc1)c1ccccc1 | -0.59%
36 | CC(C)N1CCC(=NNc2ccc([N+](=O)[O-])cc2S(=O)(=O)N2CCOCC2)CC1 | 1%
37 | COc1ccc(CN2CCCC(CNC(=O)c3ccc(F)cc3)C2)cc1OC (stereo not drawn) | 0.78%
38 | CN(C)/C=C(/C(=O)c1ccc(Cl)c(Cl)c1)c1nnnn1-c1ccccc1 | 1.85%
39 | CS(=O)(=O)N(CC(=O)Nc1ccc(F)cc1F)c1cccc([N+](=O)[O-])c1 | 1.41%
40 | CN(Cc1ccccn1)Cc1nc(-c2ccc(Cl)cc2)no1 | 0.32%
41 | Cc1cc(NC(=O)/C=C/C(=O)N(c2ccccc2C)C(C(=O)NC2CCCC2)c2ccc(F)cc2)no1 (stereo not drawn) | 2.4%
42 | Cc1ccccc1C(=O)Nc1ccc(N2CCCCCC2)cc1 | -0.25%
43 | Cc1cnc(NC(=O)CSc2nnc(C)s2)s1 | 1.08%
44 | O=C(c1ccco1)N1CCN(C(=O)C2CCCN(S(=O)(=O)c3cccc4nsnc34)C2)CC1 (stereo not drawn) | 0.2%
45 | O=C(NNc1cc(Cl)cc(Cl)c1)c1c(F)cccc1Cl | 0.97%
46 | Cc1cc(S(=O)(=O)NC2CCCCC2)ccc1OCC(=O)NCc1cccnc1 | 0.23%
47 | COc1ccc(CC(NC(C)=O)C(=O)NC2CCN(C(=O)c3ccc(OC)c(OC)c3)CC2)cc1OC (stereo not drawn) | 0.49%
48 | C[C@H](NC(=O)NCCc1ccccc1)C(=O)O | 1.63%
49 | CCn1nc(C)c(CN2CCN(Cc3ccc(OC)c(C)c3C)C(CCO)C2)c1C (stereo not drawn) | -0.31%
50 | CCOc1ccc(CCNC(=O)C(CC)n2nc(C)n3c(cc4sccc43)c2=O)cc1OCC (stereo not drawn) | -0.56%

Row | SMILES | inhibition
51 | COC(=O)C1=C(C)NC(=O)CC1c1ccccc1OC (stereo not drawn) | 0.25%
52 | C=CCSC(CC)(CC)C(N)=O | 2.98% (active)
53 | CCc1cc(C(N)=O)c(NC(=O)c2ccc(OC)cc2)s1 | 0.45%
54 | Cc1c(Cl)c([N+](=O)[O-])nn1CC(=O)NCC1CCCO1 (stereo not drawn) | 0.38%
55 | Cn1nccc1NC(=O)Nc1ccc(OC(F)(F)F)cc1 | 4.03% (active)
56 | O=C(NCCc1ccc(F)cc1)c1n[nH]c2ccccc12 | 0.75%
57 | CC(C)N(C(=O)CSc1nc(COc2ccccc2)nc2ccccc12)C(C)C | 0.48%
58 | Cc1c(C(=O)N(Cc2ccccc2)Cc2cccnc2)cnn1-c1ccc(F)cc1 | -0.72%
59 | Cc1ccc2c(c1)NCC(C(=O)NC1CCC(C)CC1)O2 (stereo not drawn) | 0.88%
60 | CC(=O)c1cc2c(cc1NC(=O)CN1CCCCCC1)OCO2 | -1.22%
61 | Cn1c(=O)c2cc(S(=O)(=O)NCCC(=O)Nc3ccc(F)cc3F)ccc2n(C)c1=O | 2.78%
62 | Cc1ccc(Cl)c(NC(=O)CN(C)CC(=O)Nc2ccc(F)c(F)c2F)c1Cl | 0.24%
63 | O=C(c1cccc(S(=O)(=O)N2CCCC2)c1)N(Cc1ccco1)C1CCS(=O)(=O)C1 (stereo not drawn) | 0.31%
64 | COc1cc(C(=O)N2CCN(C/C=C/c3ccccc3)CC2)cc(OC)c1C | -0.57%
65 | CCn1cc(CN2CCCC(CNS(=O)(=O)Cc3ccccc3)C2)cn1 (stereo not drawn) | 1.56%
66 | CN1CCN(c2ccc(NC(=O)c3ccc4c(c3)[nH]c(=O)n4Cc3ccc(F)cc3)cc2)CC1 | 0.51%
67 | CCOC(=O)Cn1c(SC)nc2sc3c(c2c1=O)CC(C)(C)OC3 | 0.18%
68 | Cc1cccc(C)c1NC(=O)Nc1ccccc1-n1ccnc1 | 1.72%
69 | N#Cc1c(NC(=O)c2ccc(N3CCOCC3)c([N+](=O)[O-])c2)sc2c1CCCC2 | 0.19%
70 | Cc1ccc(OCc2n[nH]c(=S)n2-c2ccc(C)cc2)cc1 | 0.51%
71 | COc1ccccc1-n1c(-c2cc(-c3ccco3)[nH]n2)n[nH]c1=S | 1.16%
72 | CCC(C)NCCOCCOc1ccc(Br)cc1C (stereo not drawn) | -0.24%
73 | CCOC(=O)CN1C(=O)N[C@@H](c2ccc(Br)cc2)C(C(C)=O)=C1C | 0.08%
74 | O=C(O)CCCC(=O)Nc1ccccc1-n1ccnc1 | 3.15% (active)
75 | CN(C)S(=O)(=O)c1ccc(NC(=O)N2CCOCC2)cc1 | 0.79%

Row | SMILES | inhibition
76 | Cc1ccc2cc(C)c(N3CCC(C)CC3)nc2c1 | 1.08%
77 | Cc1ccc(C(C)(C)C)c(OCCCCN2CCCC2)c1 | -1.02%
78 | CN(C)S(=O)(=O)c1cccc(NC(=S)NCc2ccc3c(c2)OCO3)c1 | -0.05%
79 | CCc1ccc(N(CC(=O)Nc2sc3c(c2C(=O)OC)CCCC3)S(C)(=O)=O)cc1 | 0.54%
80 | Cc1ccc(SCCC(=O)Nc2cc(C)on2)cc1 | 1.3%
81 | Cc1cc(NC(=O)CCC(=O)N(CC(=O)NCC2CCCO2)c2ccccc2C)no1 (stereo not drawn) | 0.7%
82 | Cc1ccc(Oc2cnn(-c3ccccc3)c(=O)c2Br)cc1 | 2.99% (active)
83 | CCOCCn1c(-c2ccccc2)nc2ccccc21 | -1.39%
84 | CCC(C)OC(=O)C(C)Oc1ccc(-c2ccccc2)cc1 (stereo not drawn) | -0.27%
85 | CCN(CC)CCOC(=O)c1ccc(NC(=O)CNC(=O)c2ccccc2)cc1 | 2.02%
86 | CC1=NN(C(C)C)C(=O)C1 | 0.1%
87 | Cn1nccc1NS(=O)(=O)c1ccc(F)cc1 | 0.14%
88 | O=C(Nc1ccc2cn[nH]c2c1)c1ccc(S(=O)(=O)N2CCOCC2)cc1 | 1.2%
89 | Cc1ccc(C)c(NC(=S)NNC(=S)Nc2ccc(C(C)C)cc2)c1 | 0.16%
90 | Cc1cc(NC(=O)COC(=O)COc2ccc(Cl)cc2C)c([N+](=O)[O-])cc1C | 0.97%
91 | CC(=O)Nc1ccccc1NC(=O)c1cc(C)cc(C)c1 | 0.02%
92 | Cc1noc(C)c1C(=O)OCC(=O)N1CCN(S(=O)(=O)c2ccc3ccccc3c2)CC1 | 1.94%
93 | CCOCCCNC(=O)C(=O)NCCCOCC | 0.9%
94 | Cc1ccc(NNC(=O)C2CCC2)cc1C | 0.43%
95 | CC(=O)c1cc2c(cc1N)OCO2 | 4.03% (active)
96 | COc1ccc(-c2csc(NC(=O)COC(=O)c3ccc(Br)o3)n2)cc1 | 0.82%
97 | CCC1(C)Cc2c(sc3nc(SC)[nH]c(=O)c23)CO1 (stereo not drawn) | -0.25%
98 | CCCCc1nnc(NC(=O)CSc2nc(N)cc(=O)[nH]2)s1 | 0.08%
